# Measurements reported in paper PMC7862700, “An all-to-all approach to the identification of sequence-specific readers for epigenetic DNA modifications on cytosine”.
# What was measured:
# Assay in all cases: DAPPL (digital affinity profiling via proximity ligation, sequencing); 10 mM Tris-HCl pH 7.5, 50 mM NaCl, 1 mM DTT, 4% glycerol, room temperature, 30 min; GST-TFs on glutathione beads, 16-mer random dsDNA library, 0.1% formaldehyde crosslink after washing; high values mean tight binding
# FEV = molecular target: T1, FEV (Homo sapiens, UniProt Q99581 1-238); conditions: protein: recombinant; tags: N-terminal GST; dsDNA, one strand shown
# T1 sequence: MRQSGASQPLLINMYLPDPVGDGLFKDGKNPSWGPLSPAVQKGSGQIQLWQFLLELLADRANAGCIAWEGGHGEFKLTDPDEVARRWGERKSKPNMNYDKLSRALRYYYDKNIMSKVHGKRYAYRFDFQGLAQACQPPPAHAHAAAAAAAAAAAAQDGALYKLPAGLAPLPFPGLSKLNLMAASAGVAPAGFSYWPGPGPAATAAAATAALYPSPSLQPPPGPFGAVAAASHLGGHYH
# How it was run: (§1)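 Beads coated with glutathione captured GST-fused human transcription factors that had been expressed in yeast, and the factors were then given DNA barcodes and pooled with a tag-only sample. The pools were incubated with 200 nmole of a random double-stranded 16-mer DNA library in Tris/NaCl/DTT/glycerol buffer for 30 min at room temperature, washed, crosslinked with 0.1% formaldehyde and proximity-ligated with BsaI/T4 ligase at 37 °C for 1 h. PCR amplification and Illumina NextSeq500 sequencing came last. Binding signal is each hexamer's read frequency for a factor divided by its frequency for the tag-only sample.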
# ETV5 = ETV5 (Homo sapiens, UniProt P41161 1-510); conditions: protein: recombinant; tags: N-terminal GST; dsDNA, one strand shown
# How it was run: as §1
# HSF1 = HSF1 (Homo sapiens, UniProt Q00613 1-529); conditions: protein: recombinant; tags: N-terminal GST; chain copies: 3; dsDNA, one strand shown
# How it was run: as §1
# SPIC = molecular target: T2, SPIC (Homo sapiens, UniProt Q8N5J4 1-248); conditions: protein: recombinant; tags: N-terminal GST; dsDNA, one strand shown
# T2 sequence: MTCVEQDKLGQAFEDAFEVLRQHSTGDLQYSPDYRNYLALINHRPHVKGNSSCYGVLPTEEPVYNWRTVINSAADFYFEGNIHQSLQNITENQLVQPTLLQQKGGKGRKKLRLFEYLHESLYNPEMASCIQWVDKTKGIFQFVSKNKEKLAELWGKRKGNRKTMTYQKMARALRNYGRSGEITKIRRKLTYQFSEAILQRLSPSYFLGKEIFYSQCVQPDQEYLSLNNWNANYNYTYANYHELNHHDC
# How it was run: as §1
# ELF4 = ELF4 (Homo sapiens, UniProt Q99607 1-663); conditions: protein: recombinant; tags: N-terminal GST; dsDNA, one strand shown
# How it was run: as §1
# ELK4 = molecular target: T3, ELK4 (Homo sapiens, UniProt P28324-2 1-405); conditions: protein: recombinant; tags: N-terminal GST; dsDNA, one strand shown
# T3 sequence: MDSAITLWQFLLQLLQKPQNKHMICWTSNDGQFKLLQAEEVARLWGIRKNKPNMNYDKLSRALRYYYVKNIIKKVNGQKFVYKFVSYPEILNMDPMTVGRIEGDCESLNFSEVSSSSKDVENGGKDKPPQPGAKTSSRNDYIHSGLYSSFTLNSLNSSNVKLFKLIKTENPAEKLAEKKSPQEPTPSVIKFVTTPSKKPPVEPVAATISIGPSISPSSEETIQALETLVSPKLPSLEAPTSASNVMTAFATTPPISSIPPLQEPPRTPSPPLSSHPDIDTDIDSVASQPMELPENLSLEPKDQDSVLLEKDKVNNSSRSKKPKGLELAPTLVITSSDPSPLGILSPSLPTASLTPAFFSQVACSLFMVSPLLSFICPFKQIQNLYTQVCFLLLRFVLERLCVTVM
# How it was run: as §1
# ETV2 = molecular target: T4, ETV2 (Homo sapiens, UniProt O00321 1-342); conditions: protein: recombinant; tags: N-terminal GST; dsDNA, one strand shown
# T4 sequence: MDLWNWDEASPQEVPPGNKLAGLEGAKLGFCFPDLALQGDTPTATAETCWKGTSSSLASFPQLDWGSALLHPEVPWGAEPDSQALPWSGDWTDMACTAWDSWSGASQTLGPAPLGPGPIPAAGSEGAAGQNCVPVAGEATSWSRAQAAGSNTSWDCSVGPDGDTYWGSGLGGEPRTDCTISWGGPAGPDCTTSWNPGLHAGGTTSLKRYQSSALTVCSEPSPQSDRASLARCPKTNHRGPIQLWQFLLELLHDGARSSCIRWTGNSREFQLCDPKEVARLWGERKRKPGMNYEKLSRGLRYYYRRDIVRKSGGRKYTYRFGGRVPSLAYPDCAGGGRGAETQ
# How it was run: as §1
# ELF3 = molecular target: T5, ELF3 (Homo sapiens, UniProt P78545 1-371); conditions: protein: recombinant; tags: N-terminal GST; dsDNA, one strand shown
# T5 sequence: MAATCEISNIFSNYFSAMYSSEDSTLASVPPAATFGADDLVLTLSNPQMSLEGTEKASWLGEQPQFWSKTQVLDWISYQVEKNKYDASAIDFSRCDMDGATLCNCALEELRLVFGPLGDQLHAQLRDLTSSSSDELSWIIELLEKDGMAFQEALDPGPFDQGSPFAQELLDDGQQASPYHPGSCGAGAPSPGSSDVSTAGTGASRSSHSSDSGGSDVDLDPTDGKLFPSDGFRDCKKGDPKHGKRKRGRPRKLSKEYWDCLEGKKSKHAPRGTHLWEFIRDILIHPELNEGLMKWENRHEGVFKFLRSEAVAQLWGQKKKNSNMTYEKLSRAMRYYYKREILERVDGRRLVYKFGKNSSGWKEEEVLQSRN
# How it was run: as §1
# CRX = CRX (Homo sapiens, UniProt O43186 1-299); conditions: protein: recombinant; tags: N-terminal GST; dsDNA, one strand shown
# How it was run: as §1
# Chain of ELF4 (Q99607 whole entry): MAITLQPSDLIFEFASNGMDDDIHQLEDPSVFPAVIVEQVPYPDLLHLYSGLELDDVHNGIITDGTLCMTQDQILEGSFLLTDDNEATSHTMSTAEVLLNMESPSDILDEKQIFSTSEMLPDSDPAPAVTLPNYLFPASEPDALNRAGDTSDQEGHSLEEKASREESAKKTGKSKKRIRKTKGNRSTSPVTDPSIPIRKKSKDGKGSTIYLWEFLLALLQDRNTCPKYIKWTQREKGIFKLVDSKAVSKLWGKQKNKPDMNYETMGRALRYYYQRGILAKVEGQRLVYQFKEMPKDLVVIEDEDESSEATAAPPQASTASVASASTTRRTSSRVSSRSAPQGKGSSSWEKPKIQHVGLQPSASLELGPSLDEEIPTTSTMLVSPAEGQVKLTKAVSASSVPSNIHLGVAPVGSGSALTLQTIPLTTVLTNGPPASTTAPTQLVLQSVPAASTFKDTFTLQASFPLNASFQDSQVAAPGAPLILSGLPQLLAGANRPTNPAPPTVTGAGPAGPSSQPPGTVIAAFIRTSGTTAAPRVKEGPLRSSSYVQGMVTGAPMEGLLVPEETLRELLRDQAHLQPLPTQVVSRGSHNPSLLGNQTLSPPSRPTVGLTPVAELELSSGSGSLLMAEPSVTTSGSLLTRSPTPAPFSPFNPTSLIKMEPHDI
# Chain of CRX (O43186 whole entry): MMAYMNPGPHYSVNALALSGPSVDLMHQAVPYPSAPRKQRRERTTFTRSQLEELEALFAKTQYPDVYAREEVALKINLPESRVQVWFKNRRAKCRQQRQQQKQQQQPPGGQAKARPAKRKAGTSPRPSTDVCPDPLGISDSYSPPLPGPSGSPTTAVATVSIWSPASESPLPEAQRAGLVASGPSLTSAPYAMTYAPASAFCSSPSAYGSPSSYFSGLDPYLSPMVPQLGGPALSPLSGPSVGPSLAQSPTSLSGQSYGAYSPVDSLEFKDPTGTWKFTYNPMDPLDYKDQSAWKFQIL
# Chain of HSF1 (Q00613 whole entry): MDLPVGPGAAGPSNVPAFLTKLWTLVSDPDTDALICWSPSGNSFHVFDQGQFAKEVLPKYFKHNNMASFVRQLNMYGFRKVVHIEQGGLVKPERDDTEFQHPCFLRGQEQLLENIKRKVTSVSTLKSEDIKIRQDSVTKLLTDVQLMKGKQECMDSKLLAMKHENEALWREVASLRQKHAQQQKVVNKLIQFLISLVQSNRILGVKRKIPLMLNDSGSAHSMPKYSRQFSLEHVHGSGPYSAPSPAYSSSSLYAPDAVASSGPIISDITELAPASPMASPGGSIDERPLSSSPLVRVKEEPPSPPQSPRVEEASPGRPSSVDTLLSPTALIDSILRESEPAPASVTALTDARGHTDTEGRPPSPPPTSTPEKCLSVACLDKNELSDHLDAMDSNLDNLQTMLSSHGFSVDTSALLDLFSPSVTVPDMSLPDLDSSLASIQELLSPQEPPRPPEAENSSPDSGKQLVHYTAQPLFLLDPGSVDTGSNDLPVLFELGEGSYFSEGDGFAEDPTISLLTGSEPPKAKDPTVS
# Chain of ETV5 (P41161 whole entry): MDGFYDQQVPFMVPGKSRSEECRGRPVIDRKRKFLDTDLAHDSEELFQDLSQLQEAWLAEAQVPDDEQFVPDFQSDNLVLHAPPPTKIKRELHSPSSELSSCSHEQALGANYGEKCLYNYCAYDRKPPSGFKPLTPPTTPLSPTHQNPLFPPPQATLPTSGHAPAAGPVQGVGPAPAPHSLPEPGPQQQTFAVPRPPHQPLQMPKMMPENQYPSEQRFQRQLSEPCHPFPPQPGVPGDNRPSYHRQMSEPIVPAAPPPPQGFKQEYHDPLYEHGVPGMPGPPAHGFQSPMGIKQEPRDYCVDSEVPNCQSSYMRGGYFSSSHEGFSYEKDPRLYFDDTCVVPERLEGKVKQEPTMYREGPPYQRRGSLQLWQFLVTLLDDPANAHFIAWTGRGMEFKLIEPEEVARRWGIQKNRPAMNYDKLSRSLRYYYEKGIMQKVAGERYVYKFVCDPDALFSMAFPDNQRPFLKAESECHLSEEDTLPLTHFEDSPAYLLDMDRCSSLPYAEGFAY
sequence,measurement,setting,value
GGATTT,binding signal,FEV,"2.01 fold enrichment (6-mer frequency, TF over GST control)"
same,binding signal,ETV5,"1.33 fold enrichment (6-mer frequency, TF over GST control)"
same,binding signal,HSF1,"1.62 fold enrichment (6-mer frequency, TF over GST control)"
same,binding signal,SPIC,"1.16 fold enrichment (6-mer frequency, TF over GST control)"
same,binding signal,ELF4,"1.26 fold enrichment (6-mer frequency, TF over GST control)"
same,binding signal,ELK4,"1.25 fold enrichment (6-mer frequency, TF over GST control)"
same,binding signal,ETV2,"1.27 fold enrichment (6-mer frequency, TF over GST control)"
same,binding signal,ELF3,"1.15 fold enrichment (6-mer frequency, TF over GST control)"
same,binding signal,CRX,"2.47 fold enrichment (6-mer frequency, TF over GST control)"
